What all share (assay): NCI-60 one-dose screen, 48 h (100 = growth as untreated, 0 = no growth, -100 = all killed)
In test [1] the test system is HCT-15 colon. As to conditions: 10 µM unless noted.
Test [2] relates to HT29 colon. To be noted: 10 µM unless noted.
Test [3] concerns SNB-19 CNS. To be noted: 10 µM unless noted.
In test [4] the test system is U251 CNS. To be noted: 10 µM unless noted.
For test [5], the system named is PC-3 prostate. As to conditions: 10 µM unless noted.
Test [6] concerns SK-MEL-5 melanoma. As to conditions: 10 µM unless noted.
The test system of test [7] is UACC-62 melanoma. To be noted: 10 µM unless noted.
For test [8], the system named is LOX IMVI melanoma. To be noted: 10 µM unless noted.
Test [9] concerns SK-MEL-28 melanoma. To be noted: 10 µM unless noted.
Test [10] relates to SK-MEL-2 melanoma. To be noted: 10 µM unless noted.
Test [11] has as its system EKVX NSCLC. As to conditions: 10 µM unless noted.
In test [12] the test system is SN12C renal. To be noted: 10 µM unless noted.
The subject of test [13] is UO-31 renal. To be noted: 10 µM unless noted.
Test [14] relates to ACHN renal. As to conditions: 10 µM unless noted.
Test [15] relates to A498 renal. To be noted: 10 µM unless noted.
Test [16] deals with CCRF-CEM leukemia. As to conditions: 10 µM unless noted.
For test [17], the system named is MOLT-4 leukemia. As to conditions: 10 µM unless noted.
For test [18], the system named is TK-10 renal. As to conditions: 10 µM unless noted.
The subject of test [19] is CAKI-1 renal. To be noted: 10 µM.

About 83,000 compounds went through this panel and 20% of them were active in at least one assay; those are over-represented in the sample as a whole.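 Testing used 96-well plates and a 48-hour single-concentration exposure. Example: -40 means 40% of the starting cells died.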 Values without a mark were called inactive. The source made the active and inactive calls. The calls were made as follows: active = growth percent below 10; inactive = the rest.

For `CC[C@H](C)[C@H]1NC(=O)[C@@H]([C@H](O)C(C)C)NC(=O)[C@@H](C)N(C)C(=O)[C@H](C)N(C)C(=O)[C@H](CC(C)C)NC(=O)[C@H](CC(C)C)N(C)C(=O)[C@H](C)N(C)C1=O`, the growth in test [1] is 1.74% (active); in test [2], 3.09% (active); in [3], 5.15% (active); in test [4], 1.21% (active); in [5] it was 5.5% (active); in [6], -12.4% (active). Also, the growth in test [7] was -3.83% (active); in [8] it was -1.35% (active); in [9], -9.11% (active); in [10], -27% (active); in test [11] it was -4.22% (active); in test [12], 2.49% (active). Besides, the growth was 5.19% (active) in [13]; 5.95% (active) in [14]; 5.77% (active) in [15]; 4.88% (active) in test [16]; 1.68% (active) in test [17].
`Oc1ccc(CSc2nnc(-c3ccc(Oc4ccccc4)cc3)n2-c2ccccc2)c2cccnc12`: the growth is 10.8% in test [1]; 44.8% in test [2]; 13.8% in test [3]; 11.9% in [4]; 17.3% in [5]; -24.1% (active) in test [6]. Also, the growth was -25.4% (active) in test [7]; 4.48% (active) in test [8]; 14.6% in test [9]; 37.6% in test [10]; 14.8% in test [11]; 19.1% in test [12]. In addition, the growth in test [13] was -5.33% (active); in test [18], 23.6%; in test [14], 6.83% (active); in test [19] it was 13.1%; in [15], 35.2%; in [16], 10.3%. The growth in test [17] was 18.7%.
In the case of `COc1cc2cc(Oc3ccc(NC(=O)Nc4cccc(C(F)(F)F)c4)cc3)c(C)nc2cc1OCCN(C)C`, the growth in test [1] was 25%; in test [2] it was 60.1%; in test [3], 99%; in [4], 84.8%; in test [5], 85.9%; in test [6], 81.2%. In addition, the growth in test [7] was 100%; in [8] it was -74.9% (active); in test [9], 91.6%; in [10], 111%; in [11], 92.9%; in test [12] it was 92.3%. Further, the growth in test [13] was 89.8%; in test [14] it was 97.3%; in [19] it was 89.9%; in test [15], 106%; in test [16] it was 71.4%; in test [17], 80.5%.
As for `O=C(Nc1cccc(-c2nc(-c3ccc(NC(=O)c4cccnc4)cc3Cl)no2)c1)Nc1ccc(NC(=O)C2CC2)c(C(F)(F)F)c1`, the growth in [1] was 9.01% (active); in test [2], -26.8% (active); in test [3], -0.276% (active); in test [4], -48% (active); in test [5], -65.8% (active); in test [6], -92.9% (active). The growth in [7] was -81.9% (active); in test [8], -93.3% (active); in test [9] it was -83.7% (active); in [10] it was -55% (active); in test [11], -28% (active); in test [12], -60.8% (active). The growth in [13] was 17.8%; in test [18] it was -20.4% (active); in test [14], 9.95% (active); in test [19] it was -72.7% (active); in test [15] it was -69.6% (active); in test [16], -16.3% (active). The growth in test [17] was -39.7% (active).
`O=[N+]([O-])c1ccc(-c2nnc(SCc3ccc(O)c4ncccc34)o2)cc1`: the growth in test [1] is 10.9%; in [2], 47.4%; in test [3] it was 22.2%; in test [4], 16.2%; in [5] it was 15%; in test [6], -6.14% (active). The growth in test [7] is 25.3%; in [8], 25%; in test [9], 38.9%; in test [10], 25%; in test [11] it was 27.3%; in test [12], 17.1%. Moreover, the growth in [13] is 7.09% (active); in test [18], 29.2%; in test [14], 12.6%; in test [19], 22.9%; in [15], 27.7%; in test [17], 25.1%.
Consider `CCCCOc1ccc(S(=O)(=O)N2CCN(c3nccc(N4CCOCC4)n3)CC2)cc1`, for which the growth is 7.04% (active) in test [1]; 13.5% in test [2]; 71.4% in test [3]; 27.2% in [4]; 41.3% in [5]; 46.8% in test [6]. Moreover, the growth in test [7] is -7.93% (active); in test [8], -67.9% (active); in [9] it was 21.1%; in [10], 33.5%; in [11], 46.3%; in [12], 28.7%. For the same molecule, the growth in [13] is 24.8%; in test [18], 44.3%; in [14], 15.1%; in test [19] it was 13.8%; in [15], -1.44% (active); in test [16] it was 49.8%. Further, the growth in test [17] is 24.2%.
Take `Oc1ccc(CSc2nnc(-c3ccccc3)n2-c2ccccc2)c2cccnc12`: the growth in test [1] was 13.6%; in test [2], 52.4%; in test [3], 12.6%; in [4], 12.8%; in [5] it was 23%; in test [6], -22% (active). The growth is -34.1% (active) in test [7]; 5.5% (active) in [8]; 17.7% in test [9]; 30.8% in [10]; 18.5% in [11]; 19.5% in test [12]. The growth in test [13] was -19.8% (active); in [18], 27.3%; in test [14] it was 6.88% (active); in test [19], 10.5%; in test [15], 12.7%; in test [16], 9.93% (active). The growth in test [17] was 15.6%.
`O=C(CCCCCCN1CC(=O)N2[C@@H](c3cc(F)cc(F)c3)c3[nH]c4ccccc4c3C[C@H]2C1=O)NO`: the growth in [1] was 96.7%; in test [2], 47.8%; in test [3], 65.9%; in test [4], 57.3%; in test [5] it was 48.5%; in test [6], 47.2%. Besides, the growth in test [7] is 21.4%; in [8], 19.6%; in test [9], 52.7%; in [10], 62.1%; in test [11], 78.9%; in [12], 71.9%. The growth in test [13] is 61.6%; in test [18], 69.6%; in [14], 88.8%; in test [19], 64.7%; in [15], 77.6%; in test [16], 16.5%. Further, the growth in test [17] is 14.2%.

The values are drawn from PubChem BioAssay (NCI).
